Hits are enriched below; roughly 7.3% of the tested compounds scored in any of these assays.
SMN2 splice up – SMN2 splice variant enhancement; HEK293 SMN2-luciferase splicing reporter, luminescence, 30-36 h; Potency, µM (series often up to 46.1 µM), for inactives: at the highest dose activity change, positive = activation, actives largely listed as activators; actives 2.8% (n = 210,000); also: % of control where 0% means no effect; nearly all actives have a fitted effect of over 55% in size
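qHTS luciferase splicing reporter: luminescence rises when SMN2 exon 7 is included in transfected HEK293 cells. Compound exposure lasted 30-36 h at 37C, with 4.5 mM final sodium butyrate as control, followed by a ONE-Glo read.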
ELG1 genotox – genotoxicity induction in ELG1-luciferase HEK293T cells | HEK293T ELG1-luciferase reporter, luminescence, 16 h | Potency, µM (doses to about 46 µM), for the others: top-dose activity change, positive = activation, hits mostly activators | actives 1.3% (n = 330,000) | AID 504466; also: % of control where 0% means no effect; nearly all actives have a fitted effect of over 60% in size
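Reporter readout depends on ELG1 protein level, which increases with genetic stress. After 16 hr compound exposure at 37 °C, luciferase activity was quantified using ONE-Glo.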
KinaseGlo FLuc – Kinase-Glo luciferase inhibition (counter-screen). Potency, µM (doses to about 38.3 µM), inactives show at the top dose activity change, negative = inhibition, hits mostly inhibitors. Kinase-Glo luciferase, ATP luminescence, 8 min. actives 0.28% (n = 200,000); also: % is scaled to controls: 0 for no effect and ±100 for the full control effect; nearly all actives have a fitted effect of over 60% in size
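Light output from Kinase-Glo luciferase with luciferin and 10 uM ATP in 50 mM imidazole pH 7.2, KCl, MgCl2, Tween 20, BSA; compound pin-delivered, 8-min ambient incubation, then luminescence read.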
FLuc counter – inhibits or activates purified firefly luciferase, miR-21 counter-screen; Potency, µM (doses to about 57.5 µM), for the others: at the top dose activity change, negative = inhibition, actives largely listed as inhibitors; actives 6.9% (n = 360,000); purified FLuc, Km substrates, luminescence inhibition; AID 588342;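 also: plate controls were vehicle for no effect and reference inhibitor for full effect; nearly all actives have a fitted effect of over 55% in size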
Target sequence (P08659 whole entry, looked up): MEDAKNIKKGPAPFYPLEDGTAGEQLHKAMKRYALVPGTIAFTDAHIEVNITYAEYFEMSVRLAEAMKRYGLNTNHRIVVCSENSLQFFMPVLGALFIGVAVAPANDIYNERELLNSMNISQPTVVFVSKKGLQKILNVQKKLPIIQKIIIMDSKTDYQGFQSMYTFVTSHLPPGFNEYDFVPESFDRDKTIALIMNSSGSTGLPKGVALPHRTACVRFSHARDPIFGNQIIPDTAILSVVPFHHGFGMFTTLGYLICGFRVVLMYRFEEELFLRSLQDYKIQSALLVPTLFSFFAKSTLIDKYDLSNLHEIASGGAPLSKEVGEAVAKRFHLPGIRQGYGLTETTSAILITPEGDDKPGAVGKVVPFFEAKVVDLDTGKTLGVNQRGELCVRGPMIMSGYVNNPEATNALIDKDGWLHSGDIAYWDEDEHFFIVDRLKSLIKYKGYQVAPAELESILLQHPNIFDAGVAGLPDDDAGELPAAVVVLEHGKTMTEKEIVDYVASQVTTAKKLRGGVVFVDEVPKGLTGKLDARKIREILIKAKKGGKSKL
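Purified P. pyralis luciferase (10nM final) with 10uM D-luciferin and 10uM ATP (Km levels) in 50mM Tris acetate pH 7.5, 10mM Mg acetate, 0.01% Tween-20, 0.05% BSA; qHTS 6-point titration, ~60 µM downward; luminescence read.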
NPC1 promoter act – activates the NPC1 promoter. Huh7 NPC1 promoter luciferase reporter, 24 h. Potency, µM (top dose mostly 9.22 µM), for the others: top-dose activation, most hits filed as activators. actives 2.4% (n = 320,000); also: % of control where 0% means no effect; nearly all actives have a fitted effect of over 60% in size
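NPC1 promoter–luciferase Huh7 cells; 24 h compound; luminescence.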
Rab9 promoter act – activates the Rab9 promoter; AID 485297; Huh7 Rab9 promoter-luciferase reporter, luminescence, 24 h; Potency, µM (top dose mostly 9.22 µM), inactives show at the top dose activation, negative = inhibition, hits mostly activators; actives 2.8% (n = 320,000); also: % of control where 0% means no effect; nearly all actives have a fitted effect of over 60% in size
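Using Huh7 cells stably transfected with Rab9 promoter–luciferase, compounds were incubated 24 h at 37 °C, 5% CO2; luciferase luminescence was read 10 min after reagent addition.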
The depositor's hits bear a star; u = inconclusive; x = no result given; [ ] = another dose, or the depositor's remark. Calls follow the shape of the dose curve; as a rule, active = well fitted curve in the direction sought with a large enough effect; inconclusive = small, poorly fitted or top-dose-only effect, or another doubt; inactive = no such curve, though single readings can be large; an effect the other way counts as inactive or inconclusive. Potency is read from the fitted curve at half-maximal effect.

SMILES	SMN2 splice up	ELG1 genotox	KinaseGlo FLuc	FLuc counter	NPC1 promoter act	Rab9 promoter act
COCC(=O)Nc1nc2ccc(C)cc2s1	10µM*	2.06µM*	-18.6%	9.53µM*	2.51µM*	1.12µM*
CN(C)C(=O)CCc1nc(-c2ccc(C(C)(C)C)cc2)no1	-11.7%	u	-2.2%	5.36µM*	2.51µM*	3.16µM*
COc1cccc(CCNc2ncnc3c2nnn3C)c1	x	x	x	-6.5%	x	x
CCOC(=O)c1ccc(Nc2cc(C)nc(-c3ccccc3)n2)cc1	x	-5.0%	x	-15.3%	-38.7%	-10.9%
COc1ccc(C(=O)O/N=C2\CCS(=O)(=O)c3sccc32)cc1	x	3.6%	3.6%	1.9µM*	-4.1%	-4.5%
CCOC(=O)c1[nH]c2cc(OC)c(OC)cc2c1N	-7.5%	-0.4%	1.0%	u	-0.9%	17.2%
CCCOc1ccc(Oc2nc(NCC(C)C)nc(N(C)C)n2)nn1	-10.4%	x	x	5.2%	x	x
COc1ccc(-n2c(=O)c3c4c(sc3n(CC(=O)N3CCCCC3C)c2=O)CCC4)c(OC)c1 (stereo unspecified)	-6.0%	x	x	4.7%	x	x
CSc1ccc(/C=N/NC(=O)c2cccs2)cc1	x	u	x	1.69µM*	2.24µM*	1.78µM*
COc1ccc(Cn2ccc3nc(C)c(C(=O)Nc4cc(C)cc(C)c4)cc3c2=O)cc1	x	x	x	-15.8%	x	x
Cc1ccc(S(=O)(=O)NCC(=O)OCC(=O)c2cc(C)n(-c3ccccc3)c2C)cc1	u	2.9%	0.3%	15.1µM*	-1.2%	0.2%
CCN1C(=O)C2(c3ccccc31)c1c(oc3ccc(C)cc3c1=O)C(=O)N2CCCOC(C)C (stereo unspecified)	-3.5%	x	x	-7.1%	x	x
CCOC(=O)CNc1c(-c2ccc(O)cc2)nc2ccccn12	-1.2%	4.3%	-6.9%	u	2.7%	24.5%
CC(=O)c1cccc(NC(=O)c2ccc3c(c2)CCN3S(=O)(=O)c2ccccc2)c1	-7.7%	-6.8%	x	-6.4%	-1.1%	-7.4%
CCOC(=O)c1cc2c(=O)c3cc(C)ccc3oc2nc1C	x	u	x	1.9µM*	2.82µM*	3.16µM*
COc1cc(C(=O)Nc2ccc(C(C)=O)cc2)c(Br)c(OC)c1OC	u	7.6%	6.3%	16.9µM*	24.5%	u
Cc1nc2ccc(NC(=O)c3ccco3)cc2s1	x	u	-5.9%	u	u	2.82µM*
O=C(O)c1ccc(Nc2cnc3ccccc3n2)cc1	229.2%	u	-14.9%	13.5µM*	u	2.82µM*
CCN1CCN(Cc2ccccc2NC(=O)Nc2ccc(C)cc2)CC1	u	10.3µM*	-0.5%	23.9µM*	u	3.98µM*
CC(C)CC(=O)n1nc(-c2ccco2)nc1NCc1ccc(Cl)cc1	1.9%	x	x	2.6%	x	x
Cc1ccc(N[C@H](c2ccccc2)c2ccc3cccnc3c2O)cc1	-8.7%[9.22 µM]	x	-1.1%[7.66 µM]	x	x	x
COc1ccc(-c2cc(C(=O)Nc3ccc(C(N)=O)cc3)c3ccccc3n2)cc1	x	6.7%	x	0.757µM*	u	u
O=C(NCc1cccs1)c1ccc(Cn2c(SCc3ccccc3)nc3cccnc32)cc1	x	x	x	6.75µM*	x	x
O=C(Nc1ccc2c(c1)OCO2)c1cccs1	u	x	8.91µM*	13.5µM*	x	x
N#Cc1cnc2nc(SCc3ccccc3)nn2c1	x	u	x	-16.7%	1.41µM*	u
SMILES	SMN2 splice up	ELG1 genotox	KinaseGlo FLuc	FLuc counter	NPC1 promoter act	Rab9 promoter act
Cc1nn(CC(=O)NCc2ccc(N(C)C)cc2)c(=O)c2c(C)n(-c3ccc(Cl)cc3)nc12	x	x	x	-8.6%	x	x
COc1ccc(C(=O)COC(=O)CCC(=O)Nc2ccc(C(C)=O)cc2)cc1	x	u	x	u	26.7%	26.5%
Cc1c(CC(=O)O)c(=O)oc2c(C)c3occ(-c4ccccc4)c3cc12	x	-0.3%	x	-8.8%	-2.8%	2.8%
COc1ccc2c(c1)C1=NN(/C(C)=C\C(C)=O)C(c3ccccc3)C1CC2 (stereo unspecified)	-4.9%	16.3%	-3.5%	19µM*	11.9%	18.1%
CC(C)(C)C(=O)Nc1ccc(Cl)c(-c2nc3ccccc3[nH]2)c1	x	x	x	-9.7%	x	x
Cc1c(/C(O)=C2/C(=O)C(=O)N(CCN3CCOCC3)C2c2cccs2)cnn1-c1ccccc1 (stereo unspecified)	u	1.84µM*	-3.2%	9.53µM*	4.47µM*	1.26µM*
COc1ccc(-c2noc(CCC(=O)Nc3cccnc3)n2)cc1	x	4.0%	x	u	-3.7%	-2.2%
COc1cccc(/C=C/c2ccc3cccc(O)c3n2)c1OC	x	18.3µM*	x	2.69µM*	3.55µM*	u
CCc1ccc(OCC(=O)N/N=C(\C)c2ccc(OC(F)F)cc2)cc1	7.2%	0.1%	-4.3%	u	-1.7%	-4.8%
CCCOc1c(Cl)cc(C(=O)N(Cc2cccc(OC)c2)C2CCS(=O)(=O)C2)cc1Cl (stereo unspecified)	9.0%	x	x	-2.3%	x	x
Cc1cccc(NC(=O)c2onc3c2CCCC3)c1C	29.0%	u	-12.1%	7.57µM*	4.47µM*	2.82µM*
CCc1ccc(C(=O)Nc2ccc3nn(-c4ccc(C)c(Cl)c4)nc3c2)cc1	15.3%	x	x	-6.4%	x	x
Cc1ccc(/C=N/NC(=O)c2ccc3c(c2)OCCO3)s1	x	u	x	3.38µM*	u	u
CCc1ccccc1N1CC(c2nc3ccccc3n2CCCCOc2ccccc2OC)CC1=O (stereo unspecified)	-73.1%	x	x	-17.1%	x	x
COc1ccc(-c2nc(C#N)c(NCc3ccco3)o2)cc1	20µM*	u	3.2%	13.5µM*	u	u
